Shown is part of a subset that was picked to be rich in hits.
Cycloheximide cs = Cycloheximide Counterscreen for Small Molecule Inhibitors of Shiga Toxin; 300,000 tested, 12% active; cell reporter, cycloheximide protein synthesis inhibition counterscreen; max response, %; in the data active = max response mostly above about 13%, no sharp cut-off; inactive = mostly below about 14%; also: read at 38.3 µM for the half of the compounds with a filed dose; 0% is about no effect
Shiga inhibitor = A qHTS for Small Molecule Inhibitors of Shiga Toxin; inhibition, % at 38.7 µM; 290,000 tested, 9.2% active; AID 2315, 2010; Vero cells, Shiga toxin protein synthesis inhibition reporter; in the data active = inhibition mostly above about 28%, no sharp cut-off; inactive = mostly below about 43%; also: 0% is about no effect
Tb PYK inh = qHTS of Trypanosoma Brucei Inhibitors; pyruvate kinase (Trypanosoma brucei), Q57TT1; 410,000 tested, 0.12% active; AID 624173, 2012; TbPYK enzyme, Kinase-Glo Plus ATP luminescence, 45 min; Potency, µM (highest dose often 76.8 µM), without a hit: at the top dose activity, negative = inhibition, actives largely listed as inhibitors; also: potency is read from the fitted curve at half-maximal effect; % is scaled to controls: 0 for no effect and ±100 for the full control effect; nearly all actives have a fitted effect of over 50% in size
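Screened from lowest to highest concentration, compounds were pinned into TbPYK/substrate mixtures, and ADP (130 uM final) was added. Plates sat at room temperature for 45 min prior to Kinase-Glo Plus detection by luminescence.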
LmPK inhibitor = qHTS Assay for Inhibitors of Leishmania Mexicana Pyruvate Kinase (LmPK). Q27686. purified LmPK, Kinase-Glo ATP luminescence, 1 h. Potency, µM (titrated, usually from 57.5 µM), for inactives: at the highest dose activity change, negative = inhibition, most hits filed as inhibitors. 290,000 tested, 0.37% active; also: potency is read from the fitted curve at half-maximal effect; % is scaled to controls: 0 for no effect and ±100 for the full control effect
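qHTS format; LmPK 0.1 nM; substrates PEP 0.5 mM and ADP 0.1 mM. One-hour room-temperature incubation, then coupled luciferase luminescence; 0.5 nM enzyme wells mark activation.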
Giardia FBPA inh = qHTS Assay for Inhibitors of Fructose-1,6-bisphosphate Aldolase from Giardia Lamblia | A8B2U2 | purified Giardia FBPA | 290,000 tested, 0.71% active | AID 2451, 2010 | Potency, µM (highest dose often 59.6 µM), for inactives: at the top dose activity, negative = inhibition, actives largely listed as inhibitors; also: potency is read from the fitted curve at half-maximal effect; % is scaled to controls: 0 for no effect and ±100 for the full control effect; nearly all actives have a fitted effect of over 55% in size
Target sequence (A8B2U2 whole entry, looked up): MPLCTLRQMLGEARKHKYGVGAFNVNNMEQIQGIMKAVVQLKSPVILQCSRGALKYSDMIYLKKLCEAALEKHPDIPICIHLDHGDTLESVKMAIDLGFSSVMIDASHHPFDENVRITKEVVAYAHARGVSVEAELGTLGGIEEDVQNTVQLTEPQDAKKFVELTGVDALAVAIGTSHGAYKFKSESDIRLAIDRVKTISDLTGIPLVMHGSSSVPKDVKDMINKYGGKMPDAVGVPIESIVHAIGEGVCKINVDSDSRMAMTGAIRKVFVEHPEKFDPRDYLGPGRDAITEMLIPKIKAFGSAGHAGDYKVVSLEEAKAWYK
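Giardia FBPA (40 nM reagent) was preincubated 10 min at RT with compound (up to 57.5 uM final), then substrate plus GAPDH/TPI/NAD/arsenate coupling system with diaphorase/resazurin was added; resorufin fluorescence (525/598 nm) was read after 20 min.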
RE007 growth inh = qHTS Assay for Inhibitors of the HIV-1 protein Vpr; Potency, µM (top dose mostly 92.2 µM), without a hit: top-dose activity change, negative = less growth, most hits filed as inhibitors; AID 651644, 2012; 360,000 tested, 0.21% active; S. pombe RE007 Vpr strain, BacTiter-Glo ATP luminescence, 24 h; active = well fitted falling curve with a large enough effect; inconclusive = small, poorly fitted or top-dose-only effect; inactive = no such curve, though single readings can be large or run the other way; also: potency is read from the fitted curve at half-maximal effect; % is scaled to controls: 0 for no effect and ±100 for the full control effect; nearly all actives have a fitted effect of over 50% in size
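Fission yeast strain RE007, carrying one chromosomally integrated HIV-1 vpr copy, was seeded at OD 0.01 in PMG+AL medium with 23 nL pinned compound. After 24 h at 30 °C and 99% humidity, viability was read by BacTiter-Glo luminescence.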
Numbers without * were called inactive; ? = inconclusive; / = no result given; [ ] = remark or other dose. Unless noted, calls follow the shape of the dose curve; as a rule, active = well fitted curve in the direction sought with a large enough effect; inconclusive = small, poorly fitted or top-dose-only effect, or another doubt; inactive = no such curve, though single readings can be large; an effect the other way counts as inactive or inconclusive.

SMILES	Cycloheximide cs	Shiga inhibitor	Tb PYK inh	LmPK inhibitor	Giardia FBPA inh	RE007 growth inh
Cc1cccc(C(=O)OCc2cc(=O)n3nc(-c4cccs4)sc3n2)c1	/	/	-2.6%	/	/	/
COc1ccc(-c2csc(Nc3ccc(C)cn3)n2)cc1OC	34.0*	75.4*	-8.4%	-2.2%	-6.0%	-2.6%
O=C(Nc1nc2ccsc2c(=O)s1)c1ccc(Cl)cc1	30.1*	88.2*	-7.0%	-11.2%	2.4%	-0.5%
Clc1ccc(-c2nnsc2SCc2ccccc2)cc1	43.7*	49.4*	-2.7%	-3.1%	-7.1%	-20.7%
CC1CCCCN1S(=O)(=O)c1ccc(C(=O)Nc2nnc(-c3ccco3)o2)cc1 (stereo not given)	-2.4	-15.5	3.1%	8.0%	?	?
Cc1ccc(-c2nc(CNC(=O)c3ccco3)cs2)cc1	39.4	84.6*	4.5%	-10.5%	/	10.5%
N#Cc1cc2cc3c(cc2nc1Cl)OCCO3	/	/	-2.8%	/	/	-0.8%
Cc1oc2cc3oc(=O)cc(C)c3cc2c1C	21.6*	24.0	-2.0%	0.0%	-1.3%	3.6%
O=C(OCC(=O)N1CCCCC1)c1ccccc1SCC(=O)N1CCCCC1	19.7*	30.8	-1.0%	-3.4%	7.8%	3.2%
Cc1cccc(N2CCN(C(=O)Cn3ncc4c3-c3cc(C)ccc3OC4)CC2C)c1 (stereo not given)	/	/	-3.6%	/	/	/
COc1ccccc1N1CCN(C2=Nc3cccc4cccc2c34)CC1	34.3*	68.6	3.3%	1.7%[11.5 µM]	-29.3%	-6.8%
Fc1cccc(/C=N/NC(=S)Nc2ccccc2Cl)c1	35.6*	31.0	-6.6%	-0.4%	-12.1%	-15.7%
CCOc1ccc(Nc2sc(C(=O)c3ccc4c(c3)OCO4)c(N)c2S(=O)(=O)c2ccc(C)cc2)cc1	/	/	-7.0%	/	/	/
CN(C)S(=O)(=O)c1cccc(NC(=O)COC(=O)CNC(=O)c2cccc([N+](=O)[O-])c2)c1	-1.1	16.3	1.6%	11.1%	5.0%	14.8%
COc1cccc(NC(=O)C2CCN(S(=O)(=O)c3c(C)noc3/C=C/c3cccs3)CC2)c1	/	/	-1.4%	/	/	/
COC(=O)c1ccc2nc(-c3ccc(S(C)(=O)=O)cc3)cn2c1	59.5*	84.6	-1.5%	-1.3%	-2.0%	-15.4%
Cc1ccc(NC(=O)CSc2nnc3[nH]c(=O)cc(-c4ccccc4)n23)cc1Cl	/	/	-2.3%	/	/	/
COc1ccc(/C=C2\SC(=NCc3ccccc3)NC2=O)cc1	8.8	5.0	1.7%	7.5%	1.9%	-24.5%
CCn1c(C(=O)N2CCCC(C(=O)N3CCN(c4ccccc4)CC3)C2)cc2sccc21 (stereo not given)	/	/	-6.5%	/	/	/
CN(Cc1ccccc1)C1(CNC(=O)CCC(F)(F)F)Cc2ccccc2C1	-1.0	/	0.4%	8.9%	-2.2%	-10.8%
CC(=O)Nc1ccc(NC(=O)CN2C(=O)CC(c3ccco3)Sc3ccccc32)cc1 (stereo not given)	/	/	-4.2%	/	/	/
Cc1ccc(SCC(=O)NCC2CCCO2)cc1 (stereo not given)	13.2	28.3	-6.7%	1.5%	-0.6%	-1.6%
C=CCn1c(C)csc1=Nc1ccc(C(=O)O)cc1	12.3	43.2	-3.2%	-1.2%	-25.1%	3.1%
Cc1c(C(=O)N(Cc2ccco2)Cc2ccccc2Cl)oc2ccc(F)cc12	/	/	-7.1%	/	/	/
Cc1cccc2cc3c(nc12)SC(=NCC1CCCO1)N(Cc1ccco1)C3 (stereo not given)	19.9*	41.1	?	-0.5%	-0.1%	-1.6%
SMILES	Cycloheximide cs	Shiga inhibitor	Tb PYK inh	LmPK inhibitor	Giardia FBPA inh	RE007 growth inh
O=C(Nc1cccc(Cl)c1)Nc1cnccn1	-2.9	16.3	6.3%	-7.8%	-0.3%	-10.3%
COc1ccc(/C=N/Nc2nnc(C)n2N)cc1OC(C)=O	12.5*	12.8	5.2%	3.5%	?	-13.6%
CC(=O)N1CCN(C2=Nc3cccc4cccc2c34)CC1	8.1	11.8	13.0%	4.0%	3.97µM*	-4.8%
CC(C)NCC(O)COc1ccc2c(c1)CCC2 (stereo not given)	32.5*	110.0*	-2.4%	-0.2%	1.3%	-25.1%
CCOc1ccc(C(=O)Nc2cc(C)on2)cc1	30.7*	73.2*	-1.5%	-21.5%	-0.2%	-25.4%
COc1cccc(N=Nc2ccc3ccccc3c2O)c1	40.0*	58.2*	-18.5%	-6.3%	?	-6.9%
CN(CC(=O)O/N=C(\N)c1ccccn1)S(=O)(=O)c1ccccc1	16.9	44.0*	-3.6%	-4.3%	5.3%	5.1%
N/C(=N\OC(=O)C(c1ccccc1)c1ccccc1)c1ccccn1	22.2*	48.8*	2.2%	4.4%	-0.3%	2.1%
COCCNc1nc(C)nc2c1nc(-c1ccccc1)n2CCN(C)C	/	/	/	/	2.3%	/
CS(=O)(=O)N1N=C(c2cccs2)CC1c1ccc(Cl)o1 (stereo not given)	36.5*	65.5*	5.2%	-10.8%	5.5%	13.9%
COc1cc(C=C2C(=O)OC(C)(C)OC2=O)ccc1OCC(=O)Nc1ccccc1	16.6*	95.0*	-4.6%	-4.8%	-7.2%	-12.1%
Cc1ccc(/C=N/NC(=S)NC(C)C)o1	8.5	24.2	0.7%	1.9%	-5.3%	-0.2%
CCCCC(=O)N(C)c1c(C)nc2ccc(C(=O)N(C)CCN(C)C)cn12	/	/	0.1%	/	/	-0.6%
COC(=O)c1sccc1-c1ccc(C(=O)Nc2ccccc2)o1	78.0*	74.9*	-6.6%	1.2%	-3.8%	?
CCN1CC(CN(C)Cc2nc(Cc3ccccc3)no2)CC1=O (stereo not given)	-2.9	5.4	-0.9%	1.4%	0.4%	14.0%
CC(C)N(Cc1cnn(C)c1)Cc1nc(COc2ccccc2)no1	-4.8	-10.8	4.2%	-0.4%	0.2%	0.5%
O=C(CNC(=O)c1ccccn1)N/N=C/c1ccc2c(c1)OCO2	41.5*	100.1*	-5.6%	4.0%	0.9%	-2.2%
c1ccc(Nc2nc3ccccc3n3nnnc23)cc1	45.3*	55.5*	-3.0%	-1.5%	4.0%	-3.3%
O=C(Nc1nnc(C2=COCCO2)o1)c1ccc(Cl)cc1	0.9	-10.4	-1.6%	2.0%	19.9%	?
O=C(CSc1nnc(-c2ccco2)o1)c1ccccc1	32.9*	65.6	-11.7%	-2.2%	-14.2%	-29.1%
CN1C(=O)/C(=C\c2ccc(N3CCCCCC3)cc2)C(=O)NC1=S	16.6	-0.7	?	-0.6%	-13.1%	-2.0%
COc1ccc(NC(=O)Nc2nc3ccccc3s2)cc1	43.6*	113.9*	-6.0%	7.0%	2.4%	-1.4%
O=c1c(-c2cc3ccccc3o2)[n+]([O-])c2ccccc2n1OCc1ccccn1	47.7*	101.4*	-8.7%	-6.2%	-5.8%	-11.2%
O=C(Cc1ccc(-c2ccccc2)cc1)Nc1ncccc1O	37.2*	79.9*	-1.4%	2.6%	-15.7%	?
Oc1ccccc1CNc1nc2ccccc2n1CCN1CCCCC1	8.3	12.6	-1.8%	0.8%	-3.5%	-4.2%
CC(=O)Nc1sc(NC(=O)c2ccco2)nc1-c1cccs1	-2.2	-4.5	-7.1%	-1.0%	1.9%	-4.2%
COc1ccc(OCC(=O)Nc2ccc3c(c2)OCO3)cc1	12.7	31.9	-5.9%	0.5%	-8.4%	-12.8%

Bioassay records as filed in PubChem.
